Measurements taken from the supplement of paper PMC10338343.
± gives the standard deviation.

How the values were obtained:
[1] = system: MILI (PIWIL2) piRISC loaded with piRNA #1 (26 nt); test: pre-steady-state target cleavage rate (min^-1); guide: piRNA #1 5'p-UGAGGUAGUAGGUUGUAUAGUAUCCA; higher = faster piRNA-guided slicing of the target; settings: auxiliary factor: 500 nM mouse GTSF1;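 further: 1 nM active piRISC with 0.1 nM target library at 33 °C single turnover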
Method in brief: (§1)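 Reactions were run for 0–8 or 0–960 min at 33 °C in HEPES–potassium acetate buffer, combining 1 nM active affinity-purified piRISC with one synthetic guide, […] transcribed, DNA-blocked target RNA library and, in some cases, 500 nM GTSF1 partner protein. Sequencing of uncleaved targets followed, with normalisation to depth and to weakly complementary targets. Three trials were pooled, k3 was capped at 0.0001 min^-1, and the pre-steady-state cleavage rate was taken from a burst-and-steady-state fit.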

[2] = system: EfPiwi piRISC loaded with piRNA #1 (26 nt); test: pre-steady-state target cleavage rate (min^-1); auxiliary factor: 500 nM Ephydatia muelleri Gtsf1; guide: piRNA #1 5'p-UGAGGUAGUAGGUUGUAUAGUAUCCA; MIWI and MILI are mouse PIWI proteins and EfPiwi is from a freshwater sponge; tags in brackets are library labels; higher = faster piRNA-guided slicing of the target
Method in brief: as §1

Row | Sequence | pre-steady-state target cleavage rate [1] | pre-steady-state target cleavage rate [2]
1 | GGAGAGGAUACUAUACAACCUACCACCUCA | 0.129 ± 0.018 | 0.00459 ± 0.002
2 | GGAGUGGAUACUAUACAACCUACUACUCUCA | 0.14 ± 0.012 | 0.00513 ± 0.0029
3 | GGAGAGGAUACUAUACAAGCAACUACCUCA | 0.00819 ± 0.0023 | 0.00405 ± 0.0022
4 | GGAGUGGAUACUAUACAACCUACUACCAUCA | 0.0921 ± 0.013 | 0.00588 ± 0.0026
5 | GGAGAGGAUACUUAUCAACCUACUACCUCA | 0.135 ± 0.0097 | 0.00553 ± 0.0043
6 | GGAGACGAUACUAUACAACGAACUACCUCA | 0.00414 ± 0.0015 | 0.00251 ± 0.0024
7 | GGAGUGGAAUCUAUACAACCUACUACCUCA | 0.152 ± 0.0088 | 0.00913 ± 0.0055
8 | GGAGUGGAUACUAUACAACCAACUACCUCA | 0.00575 ± 0.0022 | 0.00568 ± 0.002
9 | GGAGACCAUUCUAUACAACCUACUAGCUCA | 0.0909 ± 0.015 | 0.00323 ± 0.0026
10 | GGAGACCUUACGUAUACAACCUACUACCUCA | 0.0406 ± 0.0063 | 0.00861 ± 0.0055
11 | GGAGACCUUACUAUACAACCUACUACCUCG [g2:g22:cont:t1G] | 0.173 ± 0.015 | 0.062 ± 0.022
12 | GGAGAGGAGACUAUACAACCUACUACCUCA | 0.25 ± 0.052 | 0.0151 ± 0.0058
13 | GGAGACCAUACUAUACAACCUACUAUCCUCA | 0.219 ± 0.019 | 0.00375 ± 0.0028
14 | GGAGACCUUACUAUACAACGUACUACGUCA | 0.00879 ± 0.0038 | 0.00267 ± 0.0018
15 | GGAGACGAUACUAUACAACCUACUUGCUCA | 0.155 ± 0.052 | 0.00371 ± 0.0014
16 | GGAGUGGAUACUAUACAUCCUACUACCACA | 0.108 ± 0.014 | 0.00415 ± 0.0017
17 | GGAGACGGUACUAUACAACCUACUACCUCA | 0.187 ± 0.016 | 0.0154 ± 0.0059
18 | GGAGUGGAUACGUAUACAACCUACUACCUCA | 0.111 ± 0.0099 | 0.082 ± 0.03
19 | GGAGACCUAUCUAUACAACCUACUACCUACA | 0.0858 ± 0.015 | 0.00445 ± 0.0039
20 | GGAGUGGAUACUAUACAACCUACUACCUAA | 0.105 ± 0.014 | 0.151 ± 0.054
21 | GGAGAGGAUUGUAUACAACCUACUACCUCA | 0.103 ± 0.0085 | 0.00676 ± 0.0048
22 | GGAGUGGAUACUAUACAACCUCCUACCUCA | 0.0339 ± 0.0035 | 0.0053 ± 0.0019
23 | GGAGACGAUACUAUACAAGCUUCUACCUCA | 0.0442 ± 0.0052 | 0.0034 ± 0.0019
24 | GGAGAGGAUACUAUACAUCCUACUUCCUCA | 0.0107 ± 0.0033 | 0.00317 ± 0.0017
25 | GGAGAGGAUACUAUUCAACCUACUACCUGA | 0.0595 ± 0.0098 | 0.00319 ± 0.0018
26 | GGAGAGGAUACUAUACAACGUACUACCUCA | 0.0143 ± 0.003 | 0.0053 ± 0.0021
27 | GGAGUGGAUACUAAACAACCUAGUACCUCA | 0.0567 ± 0.011 | 0.00256 ± 0.0016

Row | Sequence | pre-steady-state target cleavage rate [1] | pre-steady-state target cleavage rate [2]
28 | GGAGACCAUACUAUACAACCUACUAACCUCA | 0.226 ± 0.019 | 0.00357 ± 0.0025
29 | GGAGACGAUACUAAACAACCUACUACCUCA | 0.207 ± 0.016 | 0.0292 ± 0.012
30 | GGAGUGGAUACUAUAGAACCUACAACCUCA | 0.0134 ± 0.0034 | 0.00234 ± 0.0015
31 | GGAGUGGAUACUAUACACCUACUACCUCA | 0.0342 ± 0.0053 | 0.157 ± 0.056
32 | GGAGACCUAUCUAUACAACCUACUACCUUA | 0.103 ± 0.015 | 0.0739 ± 0.027
33 | GGAGACCUAUCUAUACAUCCUACUACCUGA | 0.0957 ± 0.022 | 0.00459 ± 0.0036
34 | GGAGACCUAACUAUACCACCUACUACCUCA | 0.0944 ± 0.018 | 0.0066 ± 0.0031
35 | GGAGUGGAUACUAUACAAGCUACUACCUGA | 0.0875 ± 0.014 | 0.00454 ± 0.0019
36 | GGAGACCUUACUAUACAAUCUACUACCUCA | 0.127 ± 0.01 | 0.00599 ± 0.0041
37 | GGAGAGGAUACUAUACAACCUACUAACUCA | 0.0462 ± 0.014 | 0.00561 ± 0.0029
38 | GGAGUGGAUACUAUACAACCUACUACAUCA | 0.0416 ± 0.0072 | 0.00707 ± 0.0031
39 | GGAGACCAUACUUUACUACCUACUACCUCA | 0.129 ± 0.015 | 0.00371 ± 0.0032
40 | GGAGACCUAACUAUACAACCUAGUUCCUCA | 0.00721 ± 0.0051 | 0.00297 ± 0.0025
41 | GGAGACCAUACUAUACAACCUACUUCCUGA | 0.0889 ± 0.02 | 0.00388 ± 0.0027
42 | GGAGACCAUUCUAUACAACCUUCUACCUCA | 0.0122 ± 0.0038 | 0.00336 ± 0.0032
43 | GGAGAGGAUACUAUUCAAGCUACUACCUCA | 0.131 ± 0.014 | 0.00323 ± 0.002
44 | GGAGACCAUCUAUACAACCUACUACCUCA | 0.112 ± 0.013 | 0.00903 ± 0.0054
45 | GGAGUGGAUACAAUACUACCUACUACCUCA | 0.16 ± 0.013 | 0.00316 ± 0.0019
46 | GGAGACCAUAAUAUACAACCUACUACCUCA | 0.0982 ± 0.013 | 0.0856 ± 0.03
47 | GGAGACCAUACUAUACAUCCUAGUACCUCA | 0.0776 ± 0.018 | 0.00345 ± 0.0019
48 | GGAGACCAUUCUAUACAACCUAGUACCUCA | 0.0977 ± 0.022 | 0.00433 ± 0.0024
49 | GGAGAGGAUACUAUACAACCUACUACCAUCA | 0.0616 ± 0.0087 | 0.00705 ± 0.0029
50 | GGAGUGGAUACUAACAACCUACUACCUCA | 0.183 ± 0.011 | 0.00566 ± 0.0038
51 | GGAGACGAUACUAUACAACCUACCUACCUCA | 0.131 ± 0.011 | 0.00485 ± 0.002
52 | GGAGUGGAUACUAAACAACGUACUACCUCA | 0.0219 ± 0.0031 | 0.00304 ± 0.0013
53 | GGAGAGGAUACGAUACAACCUACUACCUCA | 0.166 ± 0.011 | 0.00899 ± 0.0037
54 | GGAGACGAUACUAUACAACCUACUACGCUCA | 0.19 ± 0.02 | 0.00415 ± 0.0014
